High-throughput results from PubChem.
S1P2 agonist = activates the human S1P2 receptor. O95136. S1P2-expressing cell line, agonist reporter read-out. activation, % at 4.5 µM. actives 0.46% (n = 97,000); in the data active = activation above about 16%;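 note: 0% = vehicle low control and 100% = maximal reference agonist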
S1P2 antag = S1P2 (human) receptor antagonism; AID 736; inhibition, % at 5 µM; cell-based S1P2 antagonist assay, inhibition at 5 uM; actives 0.21% (n = 97,000); O95136; in the data active = inhibition above about 45%;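 note: CRE beta-lactamase reporter cells expressing human S1P2 stimulated with S1P; 0% = agonist at EC80 alone and 100% = agonist plus reference antagonist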
Smad3 inh = inhibitors of human Smad3 transcription factor binding. P84022. TR-FRET Smad3/Dy647-FoxH1 peptide binding, europium anti-His. inhibition, % at 25 µM. actives 0.29% (n = 88,000);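 active = compounds that reduce the energy-transfer binding signal between the protein and its labelled peptide by more than half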;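 note: 0% = Smad3 plus labelled peptide maximal FRET and 100% = peptide-only background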
GALR2 ag = activates the human galanin receptor 2 | GALR2-expressing cells, agonist activation read-out | activation, % (test concentration not listed) | actives 0.48% (n = 140,000) | AID 803; in the data active = activation above about 5%, passing the limit was not always enough;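 note: 0% = vehicle buffer wells and 100% = reference agonist at full effect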
Target sequence (O43603 whole entry, looked up): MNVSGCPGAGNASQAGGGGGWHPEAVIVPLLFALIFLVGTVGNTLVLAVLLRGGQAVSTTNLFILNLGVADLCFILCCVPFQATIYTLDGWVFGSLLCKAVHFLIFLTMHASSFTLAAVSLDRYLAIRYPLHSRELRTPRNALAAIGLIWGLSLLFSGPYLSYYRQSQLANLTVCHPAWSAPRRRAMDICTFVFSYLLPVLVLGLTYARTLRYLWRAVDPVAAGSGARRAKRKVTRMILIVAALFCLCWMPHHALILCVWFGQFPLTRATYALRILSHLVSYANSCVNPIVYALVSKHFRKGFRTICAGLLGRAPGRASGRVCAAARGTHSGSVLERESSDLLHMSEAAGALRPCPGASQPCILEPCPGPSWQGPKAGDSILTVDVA
Calb biofilm kill = kills Candida albicans biofilms. inhibition, % at 6 µM. actives 0.14% (n = 85,000). C. albicans biofilm + clotrimazole, Alamar Blue;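 active = inhibition above 20%; inactive = inhibition below 20%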;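 note: preformed 24 hr biofilms exposed to compound for 48 hr; 0% = biofilm without compound and 100% = blank killed by clotrimazole plus chlorhexidine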
GALR2 antag = GALR2 (human) receptor antagonism. O43603. GALR2-expressing cells, antagonist mode. inhibition, % at 4 µM. actives 0.39% (n = 140,000). AID 828;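 note: cells stimulated with galanin 1-16 at roughly its EC80; 0% = agonist challenge control and 100% = basal control without agonist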
GALR2 agon conf = confirmation of human galanin receptor 2 (GALR2) agonists | shares compounds with GALR2 ag | GALR2-expressing cells, agonist activation | activation, % at 5.6 µM | actives 10% (n = 460) | AID 864; in the data active = activation above about 8.4%;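 note: 0% = buffer-only vehicle wells and 100% = full reference agonist response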
BLA act counter = counter-screen for GALR2 agonists: beta-lactamase reporter activators; AID 865; CHO NFAT-bla reporter, beta-lactamase FRET activation; activation, % at 5.6 µM; actives 10% (n = 460); shares compounds with GALR2 ag;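 active = activation above the screen-wide mean activation plus 3 SD, cut at about 8% in these data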;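 note: 0% = DMSO with PBS wells and 100% = thapsigargin positive control wells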
GALR2 blk conf = confirmation of human galanin receptor 2 (GALR2) antagonists. shares compounds with GALR2 antag. GALR2-expressing cells, antagonist mode, inhibition. inhibition, % at 4 µM. actives 60% (n = 480). AID 866;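 note: cells stimulated with galanin at about its EC80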
BLA inhib ctr = beta-lactamase inhibition, GALR2 counterscreen. CHO NFAT-BLA reporter, beta-lactamase FRET, thapsigargin-stimulated. AID 867. shares compounds with GALR2 antag. actives 36% (n = 480). inhibition, % at 4.2 µM;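 active = inhibition above the mean inhibition across tested compounds plus 3 SD, cut at about 27% in these data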;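 note: 0% = 500 nM thapsigargin stimulated wells and 100% = unstimulated BSA only wells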
Numbers without * were called inactive; x = not tested or not shown. Only some compounds are listed: those with a hit (about 1.3% of all), similar ones and a draw of the others. Cut-off read from the data, not from the text of the source, unless noted: active = inhibition above about 27%; inactive = the rest.

SMILES	S1P2 agonist	S1P2 antag	Smad3 inh	GALR2 ag	Calb biofilm kill	GALR2 antag	GALR2 blk conf	BLA inhib ctr	others
O=C(COc1ccc(S(=O)(=O)NC2CCCCC2)cc1)Nc1ccc2c(c1)OCCO2	-5	12	0	-1	8	5	x	x
COC(=O)CCS(=O)(=O)c1nc(-c2ccccc2)cc(C(F)(F)F)n1	-2	-11	-4	11	8	8	x	x	GALR2 agon conf=0;BLA act counter=2
Oc1ccccc1/C=N/Nc1ccccc1	x	x	x	-1	x	30*	38*	13
O=C(Nc1ccc(N2CCN(c3ccc(O)cc3)CC2)cc1)Oc1ccccc1	-3	-3	7	13*	-4	7	x	x	GALR2 agon conf=-1;BLA act counter=-2
CN(/N=C/c1ccccc1O)c1ccc2ccccc2n1	x	x	9	x	x	x	x	x
CCOCCCNc1ncnc2c1[nH]c1ccccc12	-5	20	-4	-1	8	29*	25	16
O=S(=O)(/C(=C/c1ccc(C(F)(F)F)cc1)c1nc2ccccc2[nH]1)c1ccccc1	x	x	x	2	x	38*	51*	45*
CC(C)c1nccn1CCC(=O)O	-2	10	4	-3	8	-3	x	x
Cc1ccc(S(=O)(=O)Cn2nnnc2C(c2ccccc2)N2CCN(c3ncccn3)CC2)cc1 (configuration not stated)	-7	-6	2	0	3	-1	x	x
COC(=O)CN1C(=O)C2(OCCCO2)c2ccccc21	-2	16	-7	-1	x	4	x	x
O=[N+]([O-])c1cc(-c2ncccn2)c([N+](=O)[O-])s1	x	x	x	-1	x	45*	55*	26
CN(C)c1nc(Nc2ccc(Cl)cc2)nc(OCC#N)n1	-5	-8	4	-2	1	35*	30*	14
Cc1ccc(/C=N/Nc2ccnc3cc(Cl)ccc23)c(C)c1	x	x	x	14*	x	32*	42*	42*	GALR2 agon conf=19*;BLA act counter=10*
COc1cc(N(C)C)c([N+](=O)[O-])cc1C(=O)NC(C)CNc1ccc([N+](=O)[O-])cc1Cl (configuration not stated)	x	x	x	-1	x	6	x	x
Cn1c(=N)c(S(=O)(=O)c2ccc(F)cc2)cc2c(=O)n3ccccc3nc21	2	-18	-2	1	2	-11	x	x
COCCNC(=O)C(=O)Nc1ccc(Br)cc1	-2	-3	-3	0	3	4	x	x
COc1ccccc1-n1nc(C(=O)Nc2ccc3c(c2)OCO3)c2ccccc2c1=O	x	x	-1	-2	5	42*	26	31*
CCN1CCN(c2nc(N)c([N+](=O)[O-])c(Nc3cccc(C)c3)n2)CC1	x	x	x	1	x	-1	x	x
CCCCCCc1cc2cc(C(N)=O)c(=N)oc2cc1O	39*	-76	4	105*	3	-29	x	x	GALR2 agon conf=8;BLA act counter=23*
COc1cccc(C(=O)Nc2ccc(S(=O)(=O)NCc3ccco3)cc2)c1	x	x	0	0	-4	29*	15	12
O=C(NCC1OCCc2ccccc21)c1ccc(NC(=O)c2ccccc2Cl)cc1 (configuration not stated)	x	x	x	-1	x	10	x	x
COc1ccc(CCn2c(N)c(C#N)c3nc4ccccc4nc32)cc1OC	2	1	-4	1	10	-7	x	x
Cn1c(CNC(=O)Nc2cccc(Cl)c2)nnc1SCc1ccccc1	-7	33	-3	-2	4	28*	15	8
Cc1ccc(C(C)C)c(OCC(=O)Nc2ccc(Cl)cn2)c1	-1	-12	-6	2	7	0	x	x
CCCCOCCCNc1ncnc2c1[nH]c1ccccc12	-1	29	-10	-1	6	47*	31*	23
SMILES	S1P2 agonist	S1P2 antag	Smad3 inh	GALR2 ag	Calb biofilm kill	GALR2 antag	GALR2 blk conf	BLA inhib ctr	others
O=c1oc2cc(O)ccc2cc1-c1nc2c(s1)CCc1ccccc1-2	x	x	x	14*	x	37*	66*	70*	GALR2 agon conf=4;BLA act counter=1
CCN1CCN(Cc2ccc(NC(=O)CC3Oc4ccc(C)cc4NC3=O)cc2)CC1 (configuration not stated)	-6	16	-10	-2	2	34*	2	3
CCN(CC)C(=O)CCNS(=O)(=O)c1ccc(C)cc1	-4	25	8	-2	-15	7	x	x
CCc1cccc(Nc2cc(C)nc3ncnn23)c1	x	x	-3	0	3	5	x	x
Nc1nc(Br)c2c(F)cccc2c1-c1ccccc1	14	-5	x	2	x	0	x	x
CC1CN(C2CCN(S(=O)(=O)Cc3ccccc3)CC2)CC(C)O1 (configuration not stated)	-1	18	-3	10	4	-9	x	x	GALR2 agon conf=-1;BLA act counter=-2
CCC1CCCCN1c1nc2c(C=O)c(C)nn2c2ccccc12 (configuration not stated)	x	x	x	3	x	-2	x	x
CCOC(=O)Cn1c2ccccc2c2nc3ccccc3nc21	-6	6	18	-1	6	5	x	x
Cc1cccn2c(=O)c3cc(C(=O)NCc4cccnc4)c(=N)n(C(C)C)c3nc12	8	-16	6	9	5	-9	x	x	GALR2 agon conf=1;BLA act counter=3
Nc1c(C(=O)c2ccccc2)sc2c1c(=O)[nH]c(=O)n2-c1ccccc1	x	x	x	3	x	-13	x	x
COC(=O)C1CCN(C(=O)COC(=O)Cn2cnnn2)CC1	-3	6	18	160*	7	-7	x	x	GALR2 agon conf=-1;BLA act counter=0
Clc1ccc2nc(N3CCNCC3)nc(-c3ccccc3)c2c1	59*	2	-9	24*	1	35*	30*	50*
Cc1nc(-c2cccc(S(=O)(=O)N3CCCC(C)C3)c2)cs1 (configuration not stated)	-6	8	-2	27*	6	-1	x	x	GALR2 agon conf=0;BLA act counter=-1
COc1ccc(Nc2sc(C(=O)c3ccc(Cl)cc3)c(N)c2C(=O)Nc2ccccc2OC)cc1	-2	-13	x	14*	x	-7	x	x	GALR2 agon conf=-2;BLA act counter=-2
Cc1sc(NC(=S)NC(=O)CCc2ccccc2)c(C(N)=O)c1C	x	x	x	4	x	33*	28*	36*
COc1cc(NC(=O)C2CCCCC2)c(OC)cc1NC(=O)c1ccco1	-7	23	3	-2	0	9	x	x
CCC(C)(C)NC(=O)C(C)OC(=O)c1nsc(Cl)c1Cl (configuration not stated)	-5	6	-2	0	7	2	x	x
CN(C)c1ccc(/C=C/c2nc3ccccc3s2)cc1	1	58*	x	20*	x	45*	32*	41*	GALR2 agon conf=6;BLA act counter=9.6*
O=C1NC2(CCCCC2)C(=O)N1CCS(=O)(=O)Oc1ccccc1	-2	-13	25	10	1	-14	x	x	GALR2 agon conf=-1;BLA act counter=-3
CCCCN(C)CC(O)Cn1cc(/C=C/C(=O)c2cccs2)c2ccccc21 (configuration not stated)	x	x	x	1	x	50*	29*	43*
